Records with an inconclusive call do not appear. Entries that show only a call come without a potency. Active and inactive are the calls of the source. Unless noted, calls come from the whole dose curve; as a rule, active = well fitted curve in the direction sought with a large enough effect; inconclusive = small, poorly fitted or top-dose-only effect, or another doubt; inactive = no such curve, though single readings can be large; an effect the other way counts as inactive or inconclusive.
How the values were obtained:
[1] = target: Aldehyde dehydrogenase, mitochondrial (Homo sapiens) (UniProt P05091); experiment: qHTS for Inhibitors of the Aldehyde Dehydrogenase Family (ALDH2) Confirmatory screens (AID 2061303; active = well fitted inhibition curve with a large enough effect; title and protocol of this record describe different tests; note: nearly all actives have a fitted effect of over 45% in size; note: potency is the fitted concentration of half-maximal effect)
[2] = target: Retinaldehyde dehydrogenase 3 (Homo sapiens) (UniProt P47895); experiment: qHTS for Inhibitors of the Aldehyde Dehydrogenase Family (ALDH1A3) Confirmatory screens (AID 2061311); note: nearly all actives have a fitted effect of over 60% in size; note: potency is the fitted concentration of half-maximal effect
[3] = target: Retinal dehydrogenase 2 (Homo sapiens) (UniProt O94788); experiment: qHTS for Inhibitors of the Aldehyde Dehydrogenase Family (ALDH1A2) Confirmation screens (AID 2061314); note: nearly all actives have a fitted effect of over 65% in size; note: potency is the fitted concentration of half-maximal effect
[4] = target: Aldehyde dehydrogenase 1A1 (Homo sapiens) (UniProt P00352); experiment: qHTS for Inhibitors of the Aldehyde Dehydrogenase Family (ALDH1A1) Confirmatory screens (AID 2061316); note: nearly all actives have a fitted effect of over 65% in size; note: potency is the fitted concentration of half-maximal effect
[5] = target: Retinaldehyde dehydrogenase 3 (Homo sapiens) (UniProt P47895); experiment: qHTS for Inhibitors of the Aldehyde Dehydrogenase Family (ALDH1A3) Primary screen (AID 2061315)
[6] = target: Retinaldehyde dehydrogenase 3 (Homo sapiens) (UniProt P47895); experiment: qHTS for Inhibitors of the Aldehyde Dehydrogenase Family (ALDH1A3) Validation screen (AID 2061312); note: potency is the fitted concentration of half-maximal effect; nearly all actives have a fitted effect of over 45% in size
[7] = target: Aldehyde dehydrogenase, mitochondrial (Homo sapiens) (UniProt P05091); experiment: qHTS for Inhibitors of the Aldehyde Dehydrogenase Family (ALDH2) Primary screen (AID 2061308); note: nearly all actives have a fitted effect of over 55% in size

## Cc1noc2c(NCCc3ccccn3)cc(-c3ccccn3)nc12
[1]
  Potency: inactive
[2]
  Potency: 14.1 µM (active)

## CCOc1ccc(NC(=O)N2CCN(c3ccc(Cl)c(Cl)c3)CC2)cc1
[1]
  Potency: inactive
[2]
  Potency: inactive
[3]
  Potency: inactive
[4]
  Potency: inactive

## O=C(CN1CCCN(S(=O)(=O)c2ccc(Br)cc2)CC1)Nc1cccc(C(F)(F)F)c1
[1]
  Potency: 1.15 µM (active)
[2]
  Potency: 6.47 µM (active)
[3]
  Potency: 25.1 µM (active)
[4]
  Potency: 1.45 µM (active)

## O=C(Nc1cccc(-c2nn3c(=O)cc(N4CCNCC4)nc3s2)c1)c1ccncc1
[1]
  Potency: 7.08 µM (active)
[2]
  Potency: 28.2 µM (active)
[3]
  Potency: 14.1 µM (active)
[5]
  Potency: inactive
[4]
  Potency: 3.18 µM (active)

## O=C(NCc1ccc(F)cc1)c1ccc2nnc(-c3cccc(C(F)(F)F)c3)n2c1
[1]
  Potency: inactive
[2]
  Potency: inactive
[3]
  Potency: inactive
[4]
  Potency: inactive

## CC1(C)CCC(C)(C)c2cc3c(cc21)Sc1ccccc1N=C3c1ccc(C(=O)O)cc1
[1]
  Potency: inactive
[2]
  Potency: inactive
[6]
  Potency: 6.31 µM (active)
[3]
  Potency: inactive
[5]
  Potency: inactive

## CCOc1ccc(CCNC(=O)c2ccc(N3N=C(C)CC3=O)cc2)cc1OCC
[1]
  Potency: 1.26 µM (active)
[2]
  Potency: 0.1 µM (active)
[3]
  Potency: 0.896 µM (active)
[5]
  Potency: inactive
[4]
  Potency: 0.896 µM (active)

## CC(=O)Nc1sc2c(c1-c1nc3ccccc3s1)CN(C1COC1)C2
[1]
  Potency: 12.7 µM (active)
[2]
  Potency: 8.96 µM (active)
[3]
  Potency: 8.96 µM (active)
[5]
  Potency: inactive
[4]
  Potency: 2.52 µM (active)

## O=c1[nH]c2ccc(NCc3ccc(-c4ccc(F)cc4)o3)cc2[nH]1
[1]
  Potency: 0.914 µM (active)
[2]
  Potency: inactive
[3]
  Potency: inactive

## Cn1nnnc1Sc1ncnc2scc(-c3ccc([N+](=O)[O-])cc3)c12
[1]
  Potency: inactive
[7]
  Potency: inactive
[5]
  Potency: inactive

## CCOC(=O)c1ccc(N2CCN(c3cccc(Cl)c3)CC2)c(NC(=O)Nc2ccc(Cl)cc2)c1
[1]
  Potency: inactive
[2]
  Potency: inactive
[3]
  Potency: inactive
[4]
  Potency: inactive

## Cc1nc(CNc2ncnc3ccc(-c4ccoc4C)cc23)cs1
[1]
  Potency: inactive
[7]
  Potency: inactive
[5]
  Potency: inactive

## COc1ccc(CNC(=O)c2cc3c(=O)n(Cc4ccc(OC)cc4)ccc3nc2C)cc1
[1]
  Potency: inactive
[2]
  Potency: inactive
[3]
  Potency: inactive
[4]
  Potency: inactive

## Cc1ccc(NC(=O)c2cc(-c3ccc(Br)s3)nc3ccccc23)cc1F
[1]
  Potency: inactive
[2]
  Potency: inactive
[3]
  Potency: inactive
[4]
  Potency: inactive

## Cc1cc(C)nc(NC(=C(C#N)C#N)N2CCN(c3cccc(C(F)(F)F)c3)CC2)c1
[1]
  Potency: 14.2 µM (active)
[7]
  Potency: inactive
[5]
  Potency: inactive

## O=S(=O)(Nc1ccc(O)c(NS(=O)(=O)c2ccccc2)c1)c1ccccc1
[1]
  Potency: inactive
[7]
  Potency: inactive
[5]
  Potency: inactive
[4]
  Potency: 2.83 µM (active)

## COc1ccc(Cn2c(=O)[nH]c3cc(C(=O)N4CCN(c5ccccc5)CC4)ccc3c2=O)cc1
[1]
  Potency: inactive
[2]
  Potency: inactive
[3]
  Potency: inactive
[4]
  Potency: inactive

## N#Cc1nc(NCC(F)F)nc(Nc2cc(F)cc(F)c2)n1
[1]
  Potency: inactive
[7]
  Potency: inactive
[5]
  Potency: inactive
[4]
  Potency: inactive

## Cc1ccc(NC(=O)N2CCN(c3ccc(Cl)c(Cl)c3)CC2)cc1
[1]
  Potency: inactive
[2]
  Potency: inactive
[3]
  Potency: inactive
[4]
  Potency: inactive

## CCn1cc2nc(SCc3ccc(F)cc3)n(CCc3ccccc3)c(=O)c2n1
[1]
  Potency: 14.1 µM (active)
[2]
  Potency: 0.562 µM (active)
[3]
  Potency: 7.94 µM (active)
[4]
  Potency: inactive

## CCc1cc(N2CCOC(c3ccc4cc(OC)ccc4c3)C2)nc(C)n1 (stereo not drawn)
[1]
  Potency: inactive
[2]
  Potency: inactive
[3]
  Potency: inactive
[4]
  Potency: inactive

## COc1ccc(CN(Cc2ccccc2)C(=O)c2ccccc2N)cc1COc1ccc(NC(C)=O)cc1
[1]
  Potency: inactive
[7]
  Potency: inactive
[5]
  Potency: inactive

## COc1cccc(-c2cccc(C(=O)N3CCN(C(=O)Nc4ccccc4)CC3)c2)c1
[1]
  Potency: inactive
[2]
  Potency: inactive
[3]
  Potency: inactive

## NCCCNc1ncnc2ccc(-c3ccc4c(c3)OCO4)cc12
[1]
  Potency: inactive
[7]
  Potency: inactive
[4]
  Potency: 11.3 µM (active)

## COc1ccc(NC(c2nnc(-c3ccccc3)o2)c2ccccc2F)cc1Cl (stereo not drawn)
[1]
  Potency: inactive
[2]
  Potency: inactive
[3]
  Potency: inactive
[4]
  Potency: inactive

## CCOC(=O)Cn1c(=O)oc2cc(S(=O)(=O)N3CCN(c4ccc(C(C)=O)cc4)CC3)ccc21
[1]
  Potency: 7.08 µM (active)
[2]
  Potency: 0.355 µM (active)
[3]
  Potency: inactive

## CC(C)Sc1ncc(Cl)c(C(=O)Nc2nc3ccc(S(C)(=O)=O)cc3s2)n1
[1]
  Potency: inactive
[2]
  Potency: inactive
[3]
  Potency: inactive
[4]
  Potency: inactive

## CN(c1ccccc1)c1ccc(CNc2nn3c(=O)c4ccccc4nc3s2)cc1
[1]
  Potency: 11.2 µM (active)
[2]
  Potency: 12.6 µM (active)
[3]
  Potency: inactive
[5]
  Potency: inactive
[4]
  Potency: 8.96 µM (active)

## COc1ccccc1Nc1cc2ccccc2c(=O)[nH]1
[1]
  Potency: inactive
[2]
  Potency: 0.318 µM (active)
[3]
  Potency: inactive

## COc1cccc(N2CCN(c3nc(C(=O)NCc4cccc(C)c4)cs3)CC2)c1
[1]
  Potency: inactive
[2]
  Potency: inactive
[3]
  Potency: inactive

From PubChem BioAssay (NCATS)
